Screening results from PubChem BioAssay.
GDH-TPI inh: GDH-TPI coupling enzyme inhibitors, primary screen, artefact control for M. tuberculosis FBA inhibitor project, biochemical, absorbance, full deck; GDH-TPI coupled enzyme counterscreen, NADH absorbance; inhibition, % at 4.8 µM; actives 1.2% (n = 360,000); in the data active = inhibition above about 30%
Mtb FBA inh: Mtb FBA enzyme inhibitors, primary screen, biochemical, fluorescence, strain H37Rv; inhibition, % at 1 µM; purified M. tuberculosis FBA, fluorescence read-out; Fructose-bisphosphate aldolase (Mycobacterium tuberculosis (strain ATCC 25618 / H37Rv)), …; actives 2.3% (n = 360,000); in the data active = inhibition above about 27%
Target sequence (P9WQA3 whole entry, looked up): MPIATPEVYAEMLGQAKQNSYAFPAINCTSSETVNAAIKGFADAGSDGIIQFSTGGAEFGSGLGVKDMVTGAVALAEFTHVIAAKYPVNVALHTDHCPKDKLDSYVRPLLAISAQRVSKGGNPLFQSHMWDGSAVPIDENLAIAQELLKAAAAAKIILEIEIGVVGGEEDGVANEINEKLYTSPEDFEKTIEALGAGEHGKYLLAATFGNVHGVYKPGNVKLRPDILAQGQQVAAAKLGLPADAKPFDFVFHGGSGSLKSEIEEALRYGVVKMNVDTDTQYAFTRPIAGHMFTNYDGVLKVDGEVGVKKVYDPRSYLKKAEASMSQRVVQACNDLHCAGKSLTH
BioA inh: M. tuberculosis BioA enzyme inhibitors, primary screen, biochemical, plate reader, single point, HTS. actives 0.096% (n = 360,000). 7,8-diaminopelargonic acid synthase BioA (Mycobacterium tuberculosis). inhibition, % at 9.99 µM. purified M. tuberculosis BioA enzyme; in the data active = inhibition above about 40%
Vc quorum ag: inducers of Vibrio cholerae quorum light production without autoinducers, primary screen, BH1578 luxS cqsA deficient, single point. V. cholerae BH1578 lux reporter, luminescence, 6 h. activation, % at 18.7 µM. actives 0.16% (n = 350,000); in the data active = activation mostly above about 9.7%, no sharp cut-off
Each line names hits and unclear results; the compound was inactive in the other large screens. In the library only some 3% were active in any assay of this set; here they are far more common.

CS(=O)(=O)c1ccc2nc(NC(=O)c3cc([N+](=O)[O-])cc([N+](=O)[O-])c3)sc2c1	none
C[C@@H]1CN([C@H](C)CO)C(=O)Cc2cc(NC(=O)Nc3ccc(C(F)(F)F)cc3)ccc2O[C@@H]1CN(C)Cc1ccc(C(F)(F)F)cc1	none (no result: GDH-TPI inh, Mtb FBA inh, Vc quorum ag)
CN(C)c1ccc(-c2cccc3nccn23)cc1	Mtb FBA inh active
C=CCn1c(=O)c(C#N)cc2c(=O)n3ccccc3nc21	Mtb FBA inh active (no result: BioA inh)
CC(=NNc1nc2ccccc2s1)c1ccncn1	GDH-TPI inh 34.4 (no result: BioA inh)
CCn1c(N)c(C(=O)N2CCOCC2)sc1=S	GDH-TPI inh 30.7
CS(=O)(=O)Nc1ccc(-c2cccc3nccn23)cc1	Mtb FBA inh 162
Cc1cc(C)nc(SCc2cn3c(C)cccc3n2)n1	none
COc1ccc(/C=C/C(=O)C2(O)CCCCC2)cc1	GDH-TPI inh 38.8
CCNC(=O)c1sc(=S)n(CC)c1N	GDH-TPI inh 31.8 (no result: BioA inh)
CCC(=O)N[C@@H]1C=C[C@H](CC(=O)OC)O[C@@H]1CO	none (no result: GDH-TPI inh, Mtb FBA inh, Vc quorum ag)
COc1ccc(/C=C(/C#N)C(=O)Nc2cccc(C)c2C)cc1C(=O)O	GDH-TPI inh 37
O=C(CN1CCOCC1)NCC[C@H]1CC[C@@H](NC(=O)Nc2ccccc2)[C@H](CO)O1	none (no result: GDH-TPI inh, Mtb FBA inh, Vc quorum ag)
O=C1CC(C(=O)Nc2ccc(F)cc2)S/C(=N\N=C\c2ccco2)N1 (configuration not stated)	GDH-TPI inh 34 (no result: BioA inh)
N=c1c(C(=O)NCCN2CCOCC2)cc2c(=O)n3ccccc3nc2n1CCc1ccccc1	Mtb FBA inh 173.4
CC(C)(C)C(=O)N1N=C(c2ccc(NS(C)(=O)=O)cc2)CC1c1cccs1 (configuration not stated)	Mtb FBA inh 112 (no result: BioA inh)
CCOC(=O)C1=C(C)NC(C)=C(C(=O)OCC)C1c1ccc(OC)c(OC)c1	none
CCOC(=O)C1C2C=CC(CC2)N1c1ccccc1 (configuration not stated)	none
Cc1ccc(N=C2NC(=O)/C(=C/c3cccnc3)S2)cc1C	none
C[C@H]1CN([C@@H](C)CO)C(=O)c2cccc(NC(=O)Nc3ccc(F)cc3)c2O[C@@H]1CN(C)Cc1ccc(Cl)c(Cl)c1	none (no result: GDH-TPI inh, Mtb FBA inh, Vc quorum ag)
C[C@H](CO)N1C[C@H](C)[C@@H](CN(C)Cc2ccncc2)Oc2cc(C3=CCCCC3)ccc2S1(=O)=O	none (no result: GDH-TPI inh, Mtb FBA inh, Vc quorum ag)
COC(=O)N/N=C/c1ccc(-c2ccccc2Cl)o1	GDH-TPI inh 35.2
COc1cc2c(c3oc(=O)cc(CC(=O)O)c13)CCC(C)(C)O2	Mtb FBA inh 199.4
Cc1cc(OCC(=O)NCc2ccccn2)c2c(C)c(Cc3ccccc3)c(=O)oc2c1	none
CCN(CC)C(=O)CSc1nc2c(sc(=S)n2-c2ccccc2)c(=O)n1-c1ccc(OC)cc1OC	Mtb FBA inh active
CCN(CC)CCCNc1ccc(-c2nnc(-c3ccc(OCC(C)C)cc3)o2)cn1	Mtb FBA inh active
Cc1cccc(C(=O)NNC2=CC(=O)CC(C)(C)C2)c1O	GDH-TPI inh 37.4 (no result: BioA inh)
COc1ccc2ccccc2c1/C=N/NC(=O)c1sc(N)c(C#N)c1C	none
Nc1ccc(-c2nc3ccccc3[nH]2)cc1	Mtb FBA inh 117
COc1ccc(/C=C(/C#N)C(=O)Nc2ccc(C)cc2C)cc1C(=O)O	GDH-TPI inh 54
O=C(/C=C/c1ccccc1)Nc1nc(-c2ccncc2)cs1	GDH-TPI inh 38
CCOC(=O)C1CCN(C(=O)c2cc3c(=O)n4ccccc4nc3n2C)CC1	Mtb FBA inh 133 (no result: BioA inh)
COc1nc2ccccc2nc1N1CC1	Mtb FBA inh 28.8 (no result: GDH-TPI inh, Vc quorum ag)
CCC(C)NC(=O)c1c(N)n(Cc2ccc3c(c2)OCO3)c2nc3ccccc3nc12 (configuration not stated)	none
Cn1c2ccccc2c(=O)c2cc(C#Cc3cccc(N)c3)ccc21	none
Cc1noc(/C=C/N(C)C)c1S(=O)(=O)N(C)CC(=O)NC1CCCCC1	GDH-TPI inh 51.3 (no result: BioA inh)
COc1cc(CC(=O)NC(c2ccccc2)c2ccccc2)cc(OC)c1OC	none (no result: BioA inh)
CNC(=O)c1ccc(Nc2nnc(-c3ccc(C(N)=O)cc3)c3ccccc23)cc1	GDH-TPI inh 38.8
O=C(CNC(=O)c1cccc(OC(F)F)c1)OCc1cc(=O)n2cc(Br)ccc2n1	GDH-TPI inh 30.9
CCOC(=O)c1ccc(NS(=O)(=O)c2c(C)nc3sccn3c2=O)cc1	GDH-TPI inh 35
Cc1ccc(/C=N/n2c(COc3ccccc3)n[nH]c2=S)cc1	none
Clc1ccc(SCc2nc3ccccc3[nH]2)cc1	none
COc1nnc(-c2ccc(N3CCOCC3)c(NC(=O)C3CCCCC3)c2)c2ccccc12	none
CCCN(CCC)CCNC(=O)CCC(=O)Nc1ccc2nc(N3CCOCC3)cc(C)c2c1	Mtb FBA inh 127
CN(C)C(=O)C[C@@H]1CC[C@@H]2[C@H](COC[C@H](O)CN2Cc2nccs2)O1	none (no result: GDH-TPI inh, Mtb FBA inh, Vc quorum ag)
N#C/C(=C\c1cccs1)c1nc2ccccc2[nH]1	none
C[C@H](O)[C@@H]1CN2CCc3c([nH]c4ccccc34)[C@@H]2C[C@@H]1N(C)C(=O)Nc1cc(Cl)cc(Cl)c1	none
C[C@@H]1CN([C@H](C)CO)C(=O)c2cc(NC(=O)CCC(F)(F)F)ccc2O[C@@H](C)CCCCO[C@@H]1CN(C)S(=O)(=O)c1cccs1	none (no result: GDH-TPI inh, Mtb FBA inh, Vc quorum ag)
CO[C@@H]1CN(C)C(=O)c2cc(NS(C)(=O)=O)ccc2OC[C@H](C)N(C)C[C@@H]1C	none (no result: GDH-TPI inh, Mtb FBA inh, Vc quorum ag)
Clc1ccc(-c2cn3cccnc3n2)cc1Cl	Mtb FBA inh 70
CCOP(=O)(OCC)c1nc(/C=C/c2ccccc2)oc1NCc1ccccc1	GDH-TPI inh 37.4, Mtb FBA inh active
CC(=O)Nc1ccc2c(CN3C(=O)NC(C)(c4ccc(C)cc4)C3=O)cc(=O)oc2c1 (configuration not stated)	Mtb FBA inh 132 (no result: BioA inh)
CN(C)c1ccc(/C=N/n2c(C3CCCCC3)n[nH]c2=S)cc1	GDH-TPI inh 35.7
CCc1cc(=O)oc2c(C)c(O)c(CN(C)C)cc12	GDH-TPI inh 32, Mtb FBA inh active
CCc1nn(CC(=O)NCCN2CCN(C)CC2)c(=O)c2cc3c(OC)cccc3n12	Mtb FBA inh active
CS(=O)(=O)c1ccc2nc(NC(=O)c3cccs3)sc2c1	GDH-TPI inh 49.1
CCC(=O)N1CCN(c2ccc(NC(=S)NC(=O)c3cccc([N+](=O)[O-])c3)cc2)CC1	Vc quorum ag 33.3
N#C/C(=C\C=C\c1ccccc1)C(=O)NCc1cccnc1	GDH-TPI inh 31.1 (no result: BioA inh)
CC=Cc1ccc2n(c1=O)C[C@H]1[C@H](CO)[C@@H](C(=O)NCC)N(CC3CCOCC3)[C@@H]21 (mixture of isomers)	none (no result: GDH-TPI inh, Mtb FBA inh, Vc quorum ag)
Cc1c2c(cc3c1[nH]c1ccccc13)C=NCC2	none
CN(C)c1ccc(/C=N/n2c(-c3ccccc3Br)n[nH]c2=S)cc1	GDH-TPI inh 53.7
CCCNC(=O)N1C[C@@H](C)[C@@H](OC)CN(C)C(=O)c2cc(NC(C)=O)ccc2OC[C@@H]1C	none (no result: GDH-TPI inh, Mtb FBA inh, Vc quorum ag)
COC(=O)c1sc(-c2ccc(Cl)cc2)cc1NC(=O)COCC(=O)O	GDH-TPI inh 35 (no result: BioA inh)
COc1ccc(CN(C)C[C@@H]2Oc3ccc(NC(=O)Cc4cn(C)c5ccccc45)cc3C(=O)N([C@@H](C)CO)C[C@@H]2C)cc1	none (no result: GDH-TPI inh, Mtb FBA inh, Vc quorum ag)
